Screens from PubChem.
Akt phos inh: Akt phosphorylation inhibition; Neuro2A IGF-stimulated pAkt S473 HTRF, 20 min; active compounds read low; activity change, % for hits at 50 µM; 0.32% of 360,000 active; AID 651550; in the data active means activity change below about -80%; inconclusive means mostly about -51% to -80%; further: on the % scale 0 is the no-effect control and ±100 the full control effect
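Neuro2A cells (4,500/well, DMEM with 0.5% FBS) were treated with compound at a single 50 µM final concentration, stimulated with 6 nM IGF for 20 min at 37 °C, and lysed. Phospho-Akt Ser473 was read by HTRF as 665/615 ratio ×10^4.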
Abeta yeast res: restores growth of yeast expressing A-beta42 peptide; yeast expressing A-beta42, growth rescue, OD600, 48 h; response scale: 0% DMSO, 100% iron-clioquinol control; Potency, µM (series often up to 46.1 µM), most hits filed as activators; 0.063% of 410,000 active; further: potency means the concentration at half of the fitted maximal effect; nearly all actives have a fitted effect of over 55% in size
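Yeast growth medium received pinned compounds, then yeast cells expressing toxic A-beta were added; plates incubated at 30 C for 48 hr. Growth read as absorbance at 600 nm, normalized to DMSO and equimolar FeCl3 plus clioquinol controls.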
TDP43 rescue: inhibitors of TDP-43 toxicity in yeast; TDP-43 expressing yeast growth rescue, BacTiter-Glo, 24 h; Potency, µM (titrated, usually from 46.1 µM), without a hit: at the top dose growth rescue (activation), actives largely listed as activators; 1.8% of 410,000 active; further: potency means the concentration at half of the fitted maximal effect; % of control where 0% means no effect; nearly all actives have a fitted effect of over 50% in size
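Luminescence from BacTiter-Glo reports growth of TDP-43-expressing yeast after 24 hr at 30 deg C with compound. Cells were raffinose-pregrown to mid-log, then seeded in galactose medium at OD600=0.02.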
FUS yeast rescue: rescues growth of FUS-expressing yeast; 0.24% of 390,000 active; S. cerevisiae FUS-expressing, growth rescue, OD600, 24 h; Potency, µM (titrated, usually from 76.6 µM), usual class: activators;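 further: potency means the concentration at half of the fitted maximal effect; plate controls were DMSO vehicle for no effect and reference control for full effect; nearly all actives have a fitted effect of over 55% in size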
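Read-out: OD at 600 nm after 24hr at 30C, reporting rescue of FUS-induced yeast toxicity. Cells at OD 0.005 in galactose (2%) minimal medium; compounds tested in a dilution series; CP55940 titration from 92uM final as control.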
aSyn yeast inh: inhibitors of alpha-synuclein toxicity in yeast; Yeast expressing alpha-synuclein, growth rescue, BacTiter-Glo, 24 h; Potency, µM (highest dose often 46.1 µM), inactives show top-dose growth rescue (activation), usual class: activators; 0.14% of 370,000 active; further: potency means the concentration at half of the fitted maximal effect; % of control where 0% means no effect; nearly all actives have a fitted effect of over 65% in size
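Screening used galactose-induced yeast with toxic alpha-synuclein levels, exposed to compound for 24 hr at 30 deg C. Cell growth, read with BacTiter-Glo luminescence, gave the measured signal.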
Starred values were filed as active, the others as inactive. Rows were chosen to be rich in hits. Some 2.3% of all compounds tested hit in one or more screens of this group. Unless noted, the call rests on the fitted dose curve; in most records, active means well fitted curve in the direction sought with a large enough effect; inconclusive means small, poorly fitted or top-dose-only effect, or another doubt; inactive means no such curve, though single readings can be large; an effect the other way counts as inactive or inconclusive.

Cc1cccc(N2CCN(C(=O)c3ccccn3)CC2C)c1 (centres undefined) was read as Akt phos inh inactive, Abeta yeast res inactive, FUS yeast rescue inactive and aSyn yeast inh 15%.
For CCOC(=O)CNC(=O)C1CCCc2c1[nH]c1ccc(Cl)cc21 (centres undefined) the results were Akt phos inh inactive, Abeta yeast res inconclusive, TDP43 rescue 13µM*, FUS yeast rescue inactive and aSyn yeast inh 9%.
Screening CC(=O)c1ccc(NC(=S)N2c3ccccc3CC2C)cc1 (centres undefined) returned Akt phos inh inactive, Abeta yeast res inactive, TDP43 rescue 16µM*, FUS yeast rescue inactive and aSyn yeast inh inconclusive.
Screening CC(C)C(=O)Nc1cccc(C(=O)Nc2ccccc2C(=O)O)c1 returned Akt phos inh -114%*, Abeta yeast res inconclusive, TDP43 rescue 4%, FUS yeast rescue inactive and aSyn yeast inh 1%.
`CCn1c(=O)sc2cc(NS(=O)(=O)c3ccc(F)c(C)c3)ccc21` gave Abeta yeast res inactive, TDP43 rescue 0% and FUS yeast rescue inactive.
For CCOC(=O)c1cccc(Nc2nc(-c3cccnc3)nc3ccccc23)c1 the results were Akt phos inh inactive, Abeta yeast res inactive, TDP43 rescue 18µM*, FUS yeast rescue inactive and aSyn yeast inh 14%.
Screening Cc1ccccc1CNC(=O)c1ccc(NC(=O)c2nsc3ccccc23)cc1 returned Abeta yeast res inactive, TDP43 rescue inconclusive and FUS yeast rescue inactive.
`CCCCN1C(=O)C(CC(=O)NCCCCc2ccccc2)CC(C(=O)N2CCCCCC2)=C1C` (centres undefined) gave Akt phos inh inactive, Abeta yeast res inactive, TDP43 rescue -4%, FUS yeast rescue inactive and aSyn yeast inh -1%.
For Cc1ccccc1OCc1nc(-c2cccnc2)no1 the results were Akt phos inh inactive, Abeta yeast res inactive, TDP43 rescue 11µM*, FUS yeast rescue inactive and aSyn yeast inh 11%.
C/C(Cl)=C\Cn1c(O)c(N=NC(N)=S)c2ccccc21 was read as Akt phos inh inactive, Abeta yeast res inactive, TDP43 rescue 18µM*, FUS yeast rescue inactive and aSyn yeast inh 14%.
`Cc1nn(C)c2c1c(-c1ccccc1)cc(=O)n2Cc1ccc(F)cc1` gave Abeta yeast res inactive, TDP43 rescue 2% and FUS yeast rescue inactive.
For CCCCCOC(=O)Cc1c(O)c2ccccc2n(C)c1=O the results were Akt phos inh inactive, Abeta yeast res inactive, TDP43 rescue 11µM*, FUS yeast rescue inactive and aSyn yeast inh 13%.
COc1ccc(C2=CC(=O)CC(c3ccc(F)cc3)C2)cn1 (centres undefined) was read as Akt phos inh inactive, Abeta yeast res inactive, TDP43 rescue 18µM*, FUS yeast rescue inactive and aSyn yeast inh 6%.
`O=C(NC1CC(=O)N(c2ccccc2)C1)c1ccc(S(=O)(=O)N2CCOCC2)cc1` (centres undefined) gave Abeta yeast res inactive, TDP43 rescue 18% and FUS yeast rescue inactive.
For CC(=O)Nc1ccc(NC(=O)C2Cc3c(-c4ccc5c(c4)OCO5)ccnc3O2)cc1 (centres undefined) the results were Akt phos inh inactive, Abeta yeast res inactive, TDP43 rescue 7%, FUS yeast rescue inactive and aSyn yeast inh -6%.
Screening COCCCNc1oc(-c2ccc(COc3ccccc3C)o2)nc1C#N returned Abeta yeast res inactive, TDP43 rescue 16µM* and FUS yeast rescue inactive.
Screening O=C(NNC(=O)c1ccccc1F)c1ccco1 returned Akt phos inh inactive, Abeta yeast res inactive, TDP43 rescue -11%, FUS yeast rescue inactive and aSyn yeast inh -2%.
`Cc1nc(N2CCN(C(=O)c3ccco3)CC2)nc2c1C(=O)CC(C)C2` (centres undefined) gave Akt phos inh inactive, Abeta yeast res inactive, TDP43 rescue inconclusive, FUS yeast rescue inactive and aSyn yeast inh -1%.
